Test [1] in a line: Quantitative High-Throughput drug screen in 47 multiple myeloma cell lines against the NCATS MIPE library collection: KMS20_JCRB cell viability assay (AID 1918973). Also: nearly all actives have a fitted effect of over 45% in size. A digest of the protocol:
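CellTiter-Glo luminescence (ATP) after 48 h compound exposure, 37C/5% CO2; 500 cells/well; MIPE 4.0 approved/investigational drugs pinned in; DMSO = 100%, media only = 0% viability.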

A short description of test [2]: Quantitative High-Throughput drug screen in 47 multiple myeloma cell lines against the NCATS MIPE library collection: KMS26_JCRB cell viability assay (AID 1918975). Also: nearly all actives have a fitted effect of over 45% in size. A digest of the protocol: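 Myeloma cell lines, 500 cells per well, exposed to MIPE 4.0 library compounds for 48 h at 37C, 5% CO2. Viability from ATP by CellTiter-Glo luminescence; normalised to DMSO (100%) and media-only (0%) wells.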

A short description of test [3]: Quantitative High-Throughput drug screen in 47 multiple myeloma cell lines against the NCATS MIPE library collection: MOLP8_DSMZ cell viability assay (AID 1918977). Also: nearly all actives have a fitted effect of over 45% in size. A digest of the protocol: (§1)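 500 cells/well; MIPE 4.0 drugs pin-transferred; 48 h, 37C, 5% CO2. CellTiter-Glo, 5 min RT, luminescence. Controls: DMSO 100%, media 0%.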
Test [4] is described as follows: Quantitative High-Throughput drug screen in 47 multiple myeloma cell lines against the NCATS MIPE library collection: NCIH929_DSMZ cell viability assay (AID 1918978). Also: nearly all actives have a fitted effect of over 35% in size. A digest of the protocol:
as §1

Test [5] can be described thus: Quantitative High-Throughput drug screen in 47 multiple myeloma cell lines against the NCATS MIPE library collection: OCIMY1_PLB cell viability assay (AID 1918979). Also: nearly all actives have a fitted effect of over 35% in size. The gist of the method: as §1
A short description of test [6]: Quantitative High-Throughput drug screen in 47 multiple myeloma cell lines against the NCATS MIPE library collection: MM1R_ATCC cell viability assay (AID 1918981). Also: nearly all actives have a fitted effect of over 35% in size. A digest of the protocol: as §1
The nature of test [7]: Quantitative High-Throughput drug screen in 47 multiple myeloma cell lines against the NCATS MIPE library collection: KMS28PE_JCRB cell viability assay (AID 1918983). Also: nearly all actives have a fitted effect of over 35% in size. A digest of the protocol:
as §1

The nature of test [8]: Quantitative High-Throughput drug screen in 47 multiple myeloma cell lines against the NCATS MIPE library collection: L363_DSMZ cell viability assay (AID 1918984). Also: nearly all actives have a fitted effect of over 40% in size. As to conditions: L363 myeloma viability, CellTiter-Glo ATP luminescence, 48 h; viability (% of control): at 45.8 µM (top of the series). A digest of the protocol:
as §1
In general terms: Cellular ATP, detected with luciferase, serves as a proxy for viable cell number.

Test [9] is described as follows: Quantitative High-Throughput drug screen in 47 multiple myeloma cell lines against the NCATS MIPE library collection: OCIMY7_PLB cell viability assay (AID 1918987). Also: nearly all actives have a fitted effect of over 65% in size. The conditions noted are these: OCI-MY7 myeloma viability, CellTiter-Glo ATP, 48 h; viability (% of DMSO): at 45.8 µM (top of the series). A digest of the protocol: as §1
Test [10] in a line: Quantitative High-Throughput drug screen in 47 multiple myeloma cell lines against the NCATS MIPE library collection: OCIMY5_PLB cell viability assay (AID 1918988). Also: nearly all actives have a fitted effect of over 65% in size. A digest of the protocol:
as §1

Test [11] can be described thus: Quantitative High-Throughput drug screen in 47 multiple myeloma cell lines against the NCATS MIPE library collection: OPM1_PLB cell viability assay (AID 1918989). Also: nearly all actives have a fitted effect of over 40% in size. The gist of the method: as §1
A short description of test [12]: Quantitative High-Throughput drug screen in 47 multiple myeloma cell lines against the NCATS MIPE library collection: U266_ATCC cell viability assay (AID 1919864). Also: nearly all actives have a fitted effect of over 35% in size. The gist of the method:
as §1

A short description of test [13]: Quantitative High-Throughput drug screen in 47 multiple myeloma cell lines against the NCATS MIPE library collection: XG6_PLB cell viability assay (AID 1919865). Also: nearly all actives have a fitted effect of over 40% in size. A digest of the protocol: as §1
A short description of test [14]: Quantitative High-Throughput drug screen in 47 multiple myeloma cell lines against the NCATS MIPE library collection: XG1_PLB cell viability assay (AID 1919866). Also: nearly all actives have a fitted effect of over 35% in size. A digest of the protocol:
as §1

Test [15] is described as follows: Quantitative High-Throughput drug screen in 47 multiple myeloma cell lines against the NCATS MIPE library collection: MMM1_PLB cell viability assay (AID 1918976). Also: nearly all actives have a fitted effect of over 35% in size. The gist of the method:
as §1

Test [16] in a line: Quantitative High-Throughput drug screen in 47 multiple myeloma cell lines against the NCATS MIPE library collection: MM1S_ATCC cell viability assay (AID 1918980). Also: nearly all actives have a fitted effect of over 45% in size. The gist of the method:
as §1

The nature of test [17]: Quantitative High-Throughput drug screen in 47 multiple myeloma cell lines against the NCATS MIPE library collection: SKMM1_PLB cell viability assay (AID 1919863). Also: nearly all actives have a fitted effect of over 35% in size. The conditions noted are these: SKMM1 myeloma viability, CellTiter-Glo ATP, 48 h; viability: stronger effect = lower value. The gist of the method:
as §1

Test [18] is described as follows: Quantitative High-Throughput drug screen in 47 multiple myeloma cell lines against the NCATS MIPE library collection: KMS34_JCRB cell viability assay (AID 1918985). Also: nearly all actives have a fitted effect of over 40% in size. The gist of the method: as §1
Test [19] in a line: Quantitative High-Throughput drug screen in 47 multiple myeloma cell lines against the NCATS MIPE library collection: LP1_DSMZ cell viability assay (AID 1918982). Also: nearly all actives have a fitted effect of over 35% in size. A digest of the protocol:
as §1

Results filed as inconclusive are left out. Unmarked numbers belong to inactive results. Calls of active or inactive are those of the source. Calls follow the shape of the dose curve; as a rule, active = well fitted curve in the direction sought with a large enough effect; inconclusive = small, poorly fitted or top-dose-only effect, or another doubt; inactive = no such curve, though single readings can be large; an effect the other way counts as inactive or inconclusive.

We go through twelve compounds from PubChem BioAssay (NCATS).
Potency is read from the fitted curve at half-maximal effect.

Turning to `CC(=O)N1CCN(c2ccc(OCc3nn(C)c(C)c3-c3cccc4c(CCCOc5cc(C)c(Cl)c(C)c5)c(C(=O)O)n(Cc5cccnc5)c34)cc2)CC1`, the Potency in test [1] is 2.96 µM (active); in test [2], 18.7 µM (active); in test [3] it was 20.9 µM (active); in [4], 2.96 µM (active); in test [6] it was 20.9 µM (active); in [7] it was 20.9 µM (active). The Potency in test [8] was 18.7 µM (active); in test [9], 0.833 µM (active); in [10], 20.9 µM (active); in test [11], 7.43 µM (active); in [12] it was 20.9 µM (active); in test [13], 5.9 µM (active). The Potency in [14] was 5.9 µM (active). In addition, the Potency result in test [5] is “inactive”.

In the case of `CCN1CCC(n2cc(CNc3cc(Cl)c4ncc(C#N)c(Nc5ccc(F)c(Cl)c5)c4c3)nn2)CC1`, the Potency was 16.6 µM (active) in [1]; 8.33 µM (active) in test [2]; 14.8 µM (active) in test [15]; 20.9 µM (active) in [4]; 16.6 µM (active) in test [16]; 8.33 µM (active) in test [6]. The Potency in test [7] was 7.43 µM (active); in test [8], 4.69 µM (active); in [10] it was 4.18 µM (active); in [11], 18.7 µM (active); in test [17] it was 5.9 µM (active); in [12], 20.9 µM (active). Further, the Potency was 14.8 µM (active) in [13] and 23.5 µM (active) in test [14].

Regarding `CN(C)S(=O)(=O)c1ccc2c(c1)C(=Cc1cc3c([nH]1)CCCC3)C(=O)N2`, the Potency is 10.5 µM (active) in test [1]; 2.35 µM (active) in test [2]; 18.7 µM (active) in test [15]; 20.9 µM (active) in test [16]; 2.96 µM (active) in test [6]; 20.9 µM (active) in test [7]. Also, the Potency in test [18] was 5.9 µM (active); in [9] it was 3.32 µM (active); in test [10], 2.09 µM (active).

Regarding `O=C(Nc1ccc(OC(F)(F)F)cc1)c1sccc1NCc1ccnc2ccccc12`, the Potency in test [1] is 3.72 µM (active); in [2], 18.7 µM (active); in test [15], 16.6 µM (active); in [4], 20.9 µM (active); in test [16], 20.9 µM (active); in test [6], 20.9 µM (active). The Potency in test [19] was 20.9 µM (active); in test [7], 20.9 µM (active); in test [18], 10.5 µM (active); in test [9] it was 16.6 µM (active); in [10], 2.96 µM (active); in [11] it was 20.9 µM (active). The results for the Potency in test [17] and in test [14] were 18.7 µM (active) and 5.9 µM (active), respectively.

With `COc1c(C)c2c(c(O)c1CC=C(C)CCC(=O)OCCN1CCOCC1)C(=O)OC2`, the Potency result in test [1] and in test [2] was “inactive” throughout. Also, the Potency in [3] was 2.96 µM (active); in [5] it was 10.5 µM (active); in [16] it was 6.62 µM (active); in test [6], 11.8 µM (active); in [19], 6.62 µM (active); in test [7] it was 4.69 µM (active). The Potency in test [18] is 5.9 µM (active); in [10] it was 5.26 µM (active); in test [11], 8.33 µM (active); in [17], 4.18 µM (active); in test [12], 8.33 µM (active).

The viability is a read-out of living cells in per cent, often relative to untreated cells. For the compound `C[C@H](CCC(=O)O)[C@H]1CC[C@H]2[C@H]3[C@@H](CC[C@]12C)[C@@]1(C)CC[C@@H](O)C[C@H]1C[C@@H]3O`, the Potency entry in test [1], in test [2], in test [5], in [16], in test [6] and in [7] was “inactive” each time. Further, the Potency result in test [8] and in test [11] was “inactive” each time. Also, in [15], the Potency is 1.66 µM (active). The viability in test [17] is 120%.

`CC1(C)OC2CC3C4CC(F)C5=CC(=O)C=CC5(C)C4C(O)CC3(C)[C@]2(C(=O)CO)O1` (some centres not stated): the Potency entry in test [1], in test [2], in [15], in test [4], in test [5] and in [6] was “inactive” throughout. The Potency entry in [7], in test [11], in test [12] and in test [14] was “inactive” each time. Further, the Potency in [16] is 0.0166 µM (active); in [18], 0.0209 µM (active). Besides, the viability in [17] is 131%.

Turning to `Cn1c(=O)c(Oc2ccc(F)cc2F)cc2cnc(NC3CCOCC3)nc21`, the Potency result in test [1], in test [2], in [4], in test [7] and in [12] was “inactive” in each case. Further, the Potency in test [15] is 1.87 µM (active); in test [6] it was 7.43 µM (active); in test [18], 1.32 µM (active); in test [10], 18.7 µM (active).

As to `CC(=O)NCCC(=O)N[C@@H](CCC(N)=O)C(=O)N[C@@H](CO)C(=O)N[C@@H](CCC(N)=O)C(=O)N[C@@H](CCC(N)=O)C(=O)N[C@H](C(=O)N[C@@H](Cc1ccccc1)C(=O)N[C@]1(C)CCCCCCC=CCCC[C@@](C)(C(=O)N[C@@H](CCC(N)=O)C(=O)N[C@@H](CC(N)=O)C(N)=O)NC(=O)[C@H](CC(C)C)NC(=O)[C@H](CC(C)C)NC(=O)[C@@H](CCCNC(=N)N)NC(=O)[C@H](Cc2c[nH]c3ccccc23)NC(=O)[C@H](CC(C)C)NC(=O)[C@H](CC(N)=O)NC1=O)[C@H](C)O`, the Potency in [1] is 18.7 µM (active); in [2], 14.8 µM (active); in test [15], 5.26 µM (active); in test [5], 20.9 µM (active); in [16] it was 20.9 µM (active); in [6] it was 26.4 µM (active). The Potency is 20.9 µM (active) in [19]; 18.7 µM (active) in test [7]; 20.9 µM (active) in [9]; 26.4 µM (active) in [11]; 16.6 µM (active) in test [17].

Take `Cc1ccc(NC(=O)Nc2cc(C(F)(F)F)ccc2F)cc1Nc1ccc2c(c1)NC(=O)C2=Cc1ccc[nH]1`: the Potency in test [1] was 5.9 µM (active); in [2], 37.2 µM (active); in test [15], 33.2 µM (active); in test [4] it was 4.18 µM (active); in [5] it was 23.5 µM (active); in [6] it was 26.4 µM (active). The Potency in test [19] was 26.4 µM (active); in test [10], 23.5 µM (active); in test [11], 4.69 µM (active); in test [13], 5.26 µM (active); in test [14] it was 6.62 µM (active).

For the compound `COc1ccc2nc3cc(Cl)ccc3c(Nc3cc(CN4CCCC4)c(O)c(CN4CCCC4)c3)c2n1`, the Potency in test [1] is 20.9 µM (active); in test [2] it was 16.6 µM (active); in test [15] it was 14.8 µM (active); in test [3] it was 16.6 µM (active); in test [16], 20.9 µM (active); in test [19], 20.9 µM (active). Besides, the Potency in [8] was 16.6 µM (active); in test [10], 18.7 µM (active); in [11], 23.5 µM (active); in test [17], 14.8 µM (active); in [13] it was 14.8 µM (active); in test [14] it was 18.7 µM (active).

For the compound `Cc1nn(Cc2ccccc2Cl)c(C)c1CN(C)CC(O)COc1ccc(Cl)cc1` (configuration not stated), the Potency in test [1] was 11.8 µM (active); in [2] it was 20.9 µM (active); in test [15], 18.7 µM (active); in test [4], 23.5 µM (active); in test [5], 18.7 µM (active); in test [6] it was 20.9 µM (active). Further, the Potency in test [7] is 4.69 µM (active); in test [10], 10.5 µM (active); in [17], 3.32 µM (active); in test [12] it was 18.7 µM (active); in test [13], 20.9 µM (active); in test [14], 20.9 µM (active).
